# High-throughput results (PubChem BioAssay)
# Tau fluor counter: counter-screen for tau fibril formation inhibitors. tau K18 P301L Alexa594 fluorescence, heparin fibrillization. Potency, µM (highest dose often 57.7 µM), for inactives: at the highest dose activity change, negative = decrease. 280,000 tested, 0.93% active. AID 1463; also: nearly all actives have a fitted effect of over 55% in size
#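 Human K18 P301L tau (15 uM unlabeled plus 0.24 uM Alexa 594-labeled, final) in 100 mM sodium acetate pH 7 was mixed with compound and 20 uM heparin and incubated 6 hr at 37 C.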
# Tau fibril FP: tau fibrillization inhibition (FP); K18 P301L tau heparin fibrillization, Alexa594 FP, 6 h; Potency, µM (doses to about 57.7 µM), inactives show at the top dose activity, negative = inhibition, hits mostly inhibitors; 280,000 tested, 0.39% active; also: nearly all actives have a fitted effect of over 55% in size
# Target sequence (P10636 561-689 P618L limits assumed): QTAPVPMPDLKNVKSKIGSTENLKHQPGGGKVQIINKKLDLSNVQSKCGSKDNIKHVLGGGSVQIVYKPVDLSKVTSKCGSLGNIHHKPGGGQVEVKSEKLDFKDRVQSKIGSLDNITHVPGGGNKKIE
#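 Heparin (20 uM) drove fibril formation of recombinant tau K18 P301L, 15 uM unlabeled with 0.24 uM Alexa 594 label, for 6 hr at 37 C in 100 mM sodium acetate pH 7. Fluorescence polarization (555/632 nm) read 1 hr after 30 uM ThT.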
# NPSR antag: neuropeptide S receptor (human) antagonism, cAMP | CHO-NPSR cells, cAMP TR-FRET, antagonist mode | Q6W5P4 | 220,000 tested, 1% active | Potency, µM (series often up to 38.3 µM), for the others: at the top dose activity change, negative = inhibition, most hits filed as inhibitors | AID 1461; also: nearly all actives have a fitted effect of over 50% in size
# Target sequence (Q6W5P4 whole entry, looked up): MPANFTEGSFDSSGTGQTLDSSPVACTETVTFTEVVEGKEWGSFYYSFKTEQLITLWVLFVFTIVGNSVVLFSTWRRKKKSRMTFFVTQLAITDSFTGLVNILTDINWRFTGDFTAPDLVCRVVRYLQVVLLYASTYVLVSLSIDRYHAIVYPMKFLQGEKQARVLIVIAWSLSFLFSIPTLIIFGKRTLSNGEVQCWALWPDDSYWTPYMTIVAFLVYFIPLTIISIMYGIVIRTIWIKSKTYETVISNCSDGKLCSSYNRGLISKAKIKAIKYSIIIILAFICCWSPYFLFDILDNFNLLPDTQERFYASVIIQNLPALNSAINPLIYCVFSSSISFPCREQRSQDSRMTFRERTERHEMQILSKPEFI
# Tau ThT inhib: blocks human tau fibril formation measured by thioflavin T; recombinant tau K18 P301L, heparin-induced fibrillization, ThT fluorescence; 270,000 tested, 2.1% active; P10636; Potency, µM (titrated, usually from 57.4 µM), without a hit: top-dose activity, negative = inhibition, actives largely listed as inhibitors; also: nearly all actives have a fitted effect of over 55% in size
#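 ThT emission at 510 nm, taken 1 hr after adding 30 uM dye, quantifies aggregates formed when 20 uM heparin acts on human tau K18 P301L for 6 hr at 37 C.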
# KinaseGlo FLuc: Kinase-Glo luciferase inhibition (counter-screen); Kinase-Glo luciferase, ATP luminescence, 8 min; Potency, µM (top dose mostly 38.3 µM), inactives show top-dose activity change, negative = inhibition, actives largely listed as inhibitors; 200,000 tested, 0.28% active; also: nearly all actives have a fitted effect of over 60% in size
#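 Compound is pinned into ATP-containing buffer (10 uM ATP, imidazole pH 7.2, 7 mM MgCl2). Kinase-Glo luciferase reagent is then added. Light output is recorded following an 8-min room-temperature incubation.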
# Numbers without * were called inactive; ? = inconclusive; . = no result given; ! = not active in a repeat; [ ] = dose if it differs, or a comment. Only some compounds are listed: those with a hit (about 3.3% of all), similar ones and a draw of the others. Calls follow the shape of the dose curve; as a rule, active = well fitted curve in the direction sought with a large enough effect; inconclusive = small, poorly fitted or top-dose-only effect, or another doubt; inactive = no such curve, though single readings can be large; an effect the other way counts as inactive or inconclusive. % is scaled to controls: 0 for no effect and ±100 for the full control effect; potency is read from the fitted curve at half-maximal effect.
SMILES,Tau fluor counter,Tau fibril FP,NPSR antag,Tau ThT inhib,KinaseGlo FLuc
COc1ccccc1N1CCN(C(=O)c2ccc3nc(-c4ccco4)c(-c4ccco4)nc3c2)CC1,-15%,9%,-22%,?,1%
O=C1/C(=C/c2cccnc2)CCC/C1=C\c1cccnc1,-16%,?,-48%,6.3µM*,15%
COc1cc2c(cc1OC)C(c1ccc(Cl)cc1)=NCC2,4%,4%,-17%,6%,.
Cc1ccc(C)c(Nc2cc(C(=O)NCCCN(C)C3CCCCC3)c3ccccc3n2)c1,?,6%,.,?,.
Cc1ccc(C(=O)n2nc(C)c(S(=O)(=O)N3CCOCC3)c2C)cc1,2%,4%,.,-4%,.
O=C1NC(=O)/C(=C\c2ccc(Sc3ccc(Cl)cc3)o2)N1,-13%,-2%,1%[46.1 µM],-15%,-3%
CCOC(=O)C1CCN(C(=O)Nc2ccc3c(c2)nc(C)n3C)CC1,-7%,-7%,-6%[46.1 µM],-19%,3%
O=C(NCC(c1cccnc1)N1CCc2ccccc2C1)c1ccc(F)c(F)c1 (stereo unspecified),-13%,-15%,.,-2%,.
O=C(Nc1cccc(F)c1)C1CCN(S(=O)(=O)c2ccc3[nH]c4c(c3c2)CCCCC4)CC1,28µM*[quencher],-2%,.,-13%,.
Cn1c(=O)cc(SCC(=O)NCc2ccc(F)cc2)c2cc(Cl)ccc21,-11%,-8%,.,5%,.
NC(=O)c1ccccc1N/C=C/C(=O)c1ccc(Cl)cc1Cl,-24%,5%,-7%[46.1 µM],?,11µM*
Oc1ccc(N=Nc2c(O)ccc3ccccc23)cc1,11µM*[quencher],?,-4%[46.1 µM],2.5µM*,-14%
Cc1cc(F)ccc1NC(=O)C1CCN(C(=O)c2cnn(-c3ccccc3)c2-n2cccc2)CC1,-6%,6%,.,-5%,.
Cc1[nH]c2ccccc2c1C1=NNC(=Nc2ccc(F)cc2)SC1,11µM*[quencher],?,-17%[46.1 µM],14µM*,-1%
Cc1ccc(C(C[N+](=O)[O-])Sc2ccc(N)cc2)cc1 (stereo unspecified),?,?,?,18µM*,.
N/C(=N\OC(=O)c1ccco1)c1ccccn1,2%,8%,7%,2%,13µM*
CN(C(=O)Cn1c(=O)n(Cc2ccc(C(=O)NCc3ccc4c(c3)OCO4)cc2)c(=O)c2ccccc21)c1ccccc1,-22%,-15%,.,-5%,.
N#CC(C#N)=C(N)/C(C#N)=C/c1cc(O)c(O)c(O)c1,?,?,.,11µM*,.
CCN(CC)c1ccc(NC(=O)c2ccccc2Br)cc1S(=O)(=O)Nc1ccccc1OC,-28%,?,-10%,25µM*,0%
COc1ccc(-c2cc(-c3c(O)c(OC)c4occc4c3OC)[nH]n2)cc1OC,14µM*[quencher],11%,-29%[46.1 µM],11µM*,-3%
O=C(O)[C@H]1CCc2ccc3ccccc3c2[C@H]1c1cccc2ccccc12,.,.,.,.,-4%[7.66 µM]
COc1cc(Br)cc(C=Nc2cccc(C(F)(F)F)c2)c1O,-4%,-1%,-9%,14µM*,-2%
COC(=O)C1=C(c2ccccc2)c2ccccc2S(=O)(=O)N1CC(=O)Nc1ccc(F)c(F)c1,?,?,.,9%,.
CCOc1cc(/C=N/N=C2/NC(=O)C(CC(=O)O)S2)ccc1OCc1ccc(Cl)cc1Cl (stereo unspecified),8%,-1%,1%,?,-1%
Cc1[nH]c2ccc(F)cc2c1CCN(Cc1cccnc1)C(=S)Nc1ccc(F)cc1,8%,7%,10µM*,10%,-1%
SMILES,Tau fluor counter,Tau fibril FP,NPSR antag,Tau ThT inhib,KinaseGlo FLuc
CCN1C(=O)C2(c3ccccc31)c1c(oc3ccccc3c1=O)C(=O)N2CCOC (stereo unspecified),-3%,0%,.,-5%,.
Cc1cccc(NC(=S)N/N=C/c2cccc([N+](=O)[O-])c2)c1,-30%,2%,-26%[46.1 µM],-16%,2%
CCOC(=O)c1ccc(CN(Cc2ccc(Cl)cc2Cl)S(=O)(=O)c2cccc(Cl)c2)cc1,-1%,-4%,.,11%,.
C/C(=N\N=C\c1ccc(N(C)C)cc1)c1cccc([N+](=O)[O-])c1,-29%,9%,0%,1.3µM*,-12%
COc1ccc2nc(NC(=O)c3cc(C)oc3C)sc2c1,-18%,-6%,-16%,?,13µM*
CC(=O)c1cccc(Nc2nc(-c3cccc(C)c3)nc3ccccc23)c1,2.8µM*[quencher],7.1µM*,.,-8%,.
Cc1ccc(/C=N/n2cc(-c3ccccc3)[nH]c2=S)s1,?,-12%,-46%,?,1%
O=C(Nc1cccc(Cl)c1)c1ccc(F)c(S(=O)(=O)NCc2cccs2)c1,?,?,-4%[46.1 µM],-4%,1%
CC(C)NC(=O)c1sc2nc3c(c(-c4cccs4)c2c1N)CN(C)CC3,-20%,-3%,?,?,-3%
COc1ccc(NC(=S)NNC(=S)Nc2cccc(C(F)(F)F)c2)cc1,14µM*[quencher],0%,19%,?,.
CCOc1ccc(/C=C/C2=Cc3c(sc(NC(=O)CSc4n[nH]c(N)n4)c3C#N)C(C)(C)C2)cc1,?,-14%,-21%[46.1 µM],14µM*,-5%
C/C(CCC1CC(C)OC1=O)=N/Nc1nc(-c2ccccc2)cs1 (stereo unspecified),?,?,2%,28µM*,-1%
Cc1cccc(NC(=O)C2CCC(CNS(=O)(=O)c3ccc4c(c3)CCCC(=O)N4)CC2)c1C (stereo unspecified),-4%,9%,.,-13%,.
Cc1ccc(C(=O)NN2C(=O)/C(=C/c3cccn3C)SC2=S)cc1,?,0%,-5%,5µM*,-1%
COc1cc(C2c3sc(=O)[nH]c3SC3C(=O)N(c4ccc(Br)cc4)C(=O)C32)ccc1O (stereo unspecified),?,3%,-12%[7.67 µM],?,.
COC(=O)CCC(=O)OC1(C)C(=O)C2=CN(CC3CC3)C(c3ccc(OC)cc3)=CC2=C(Br)C1=O (stereo unspecified),-4%[11.6 µM],?,-21%,11µM*!,-3%[7.66 µM]
CC1=CC(=O)c2ccccc2C1=O,7.1µM*[quencher],?,8%,5µM*,-6%
Cc1ccc(N=Nc2c(O)c(S(=O)(=O)O)cc3cc(S(=O)(=O)O)ccc23)c(C)c1,.,.,.,.,-6%[7.66 µM]
COc1ccc(-c2nc(-c3ccc4c(c3)OCO4)[nH]c2-c2ccc(OC)cc2)cc1,1%,2%,?,2%,-1%
O=[N+]([O-])c1ccc(/C=C2\CCC(C3=CCCC3)=C2N2CCOCC2)cc1,?,?,-19%,16µM*,-3%
CCC(=O)Nc1ccc2nc(SCc3ccc(C)cc3)sc2c1,-20%,?,.,-6%,.
CN(C)[C@@H]1C(=O)C(C(=O)NCN2CCCC2)=C(O)[C@@]2(O)C(=O)C3=C(O)c4c(O)cccc4[C@@](C)(O)C3CC12 (stereo partly specified),?,?,-16%,14µM*,-10%
O=c1c2ccccc2nc(N/N=C/c2c(O)ccc3ccccc23)n1O,?,4%,-21%[46.1 µM],11µM*,-6%
Cc1c(C(=O)O)cccc1-n1c(C)cc(/C=N/NC(=O)c2cc3ccccc3o2)c1C,-11%,1%,2%,?,2%
O=C(CCCc1ccc(-c2ccccc2F)cc1)Nc1ccc(O)cc1,11µM*[quencher],?,.,?,-3%
